Screens (PubChem)
Most compounds without a hit are left out; they make up all but 8% or so of the library.
Lassa entry inh: Lassa virus entry inhibition | Lassa virus pseudotype entry inhibition, cell reporter | Potency, µM (top dose mostly 37.9 µM), without a hit: top-dose activity change, negative = inhibition, hits mostly inhibitors | 300,000 tested, 1.2% active; calls by dose curve; tested in HEK293 cells; note: potency is the fitted concentration of half-maximal effect; % is set by controls: 0 for no effect and ±100 for the full control effect; nearly all actives have a fitted effect of over 50% in size
FMDV inh: antivirals against foot and mouth disease virus; FMDV antiviral cell-based qHTS; Potency, µM (titrated, usually from 57.9 µM), for the others: at the highest dose activity change, negative = inhibition, hits mostly inhibitors; 410,000 tested, 1.2% active; calls by dose curve; tested in HEK293T cells; note: read-out not given here; potency is the fitted concentration of half-maximal effect; % is set by controls: 0 for no effect and ±100 for the full control effect; nearly all actives have a fitted effect of over 45% in size
HCV inhibitor: blocks hepatitis C virus. AID 651820. 340,000 tested, 3.4% active. Huh7.5.1 HCVcc-Cre infection, luciferase reporter, 44 h. Potency, µM (titrated, usually from 41.8 µM), for the others: at the top dose activity change, negative = inhibition, most hits filed as inhibitors; active = well fitted inhibition curve with a large enough effect; inconclusive = small, poorly fitted or top-dose-only effect, or another doubt; inactive = no such curve, though single readings can be large or run the other way; note: potency is the fitted concentration of half-maximal effect; % is set by controls: 0 for no effect and ±100 for the full control effect
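Infectious HCV cell culture screen: compound-treated cells (1,000/well, pre-plated 4 h) are infected with HCVcc-Cre at roughly 0.5 moi and grown 44 h. Infection is quantified by luciferase signal after 15 min substrate incubation at room temperature.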
Marburg entry inh: Marburg virus entry inhibition. 300,000 tested, 1.8% active. Marburg virus pseudotyped entry inhibition, cell reporter. Potency, µM (highest dose often 37.8 µM), inactives show at the top dose activity change, negative = inhibition, actives largely listed as inhibitors; calls by dose curve; tested in HEK293 cells; note: potency is the fitted concentration of half-maximal effect; % is set by controls: 0 for no effect and ±100 for the full control effect
HCMV antiviral: human cytomegalovirus inhibition; 410,000 tested, 4.5% active; HFF cells, HCMV-luciferase reporter, 72 h; active compounds read low; activity change, negative = inhibition, % at 57.5 µM; AID 1259415; in the data active = activity change below about -60%; inconclusive = no clear call, values can overlap the other calls; inactive = above about -39%; note: % is set by controls: 0 for no effect and ±100 for the full control effect
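Two compound doses tested in HFFs infected with HCMV-luciferase, MOI 1 PFU/cell, 72 h at 37C. Lysate luminescence read with OneGlo; data normalized against buffer-only and 10uM Salinomycin inhibitor controls.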
SARS PLpro yeast-1: inhibitors of SARS-CoV papain-like protease in yeast; AID 485353; Potency, µM (top dose mostly 32.9 µM), inactives show at the top dose activity, positive = growth rescue, usual class: activators; S. cerevisiae expressing SARS-CoV PLpro, growth rescue; 330,000 tested, 0.19% active; calls by dose curve; note: potency is the fitted concentration of half-maximal effect; 0% is about no effect; nearly all actives have a fitted effect of over 55% in size
SARS PLpro yeast-2: Validates SARS-CoV PLpro inhibitor hits in yeast; yeast expressing SARS-CoV PLpro, growth phenotype rescue; 1,000 tested, 19% active; shares compounds with SARS PLpro yeast-1; calls only; call rule not given here
Starred values were filed as active, the others as inactive; i = inactive; ? = inconclusive; . = no result shown; + = active, no number; ! = not active in a repeat; [ ] = dose if it differs, or a comment.

SMILES	Lassa entry inh	FMDV inh	HCV inhibitor	Marburg entry inh	HCMV antiviral	SARS PLpro yeast-1	SARS PLpro yeast-2
Cc1ccccc1NCc1ccc(O)c2ncccc12	?	?	?	?	-97*	?	+
COc1ccc(NC(=S)NN2C(C)CCCC2C)cc1 (centres undefined)	12%	14%	-6%	1%	-18	13µM*	+
CC(=O)N(C)Cc1ccc(C(=O)CCl)cc1	-9%	?	?	-1%[46.1 µM]	-22	7.9µM*	+
O=C(Cc1ccccc1[N+](=O)[O-])NCc1ccc(Cl)cc1Cl	?	19%	-6%	?	158	?	i
Cc1ccc(-c2nc3ccccc3c(=O)n2-c2cc(C)ccn2)cc1	-45%[14.3 µM]	24%	.	21%	-24	4µM*	i
Cc1cc(C)cc(NC(=O)C2CC23CCN(Cc2ccc4ncccc4c2)CC3)c1 (centres undefined)	.	-10%	.	.	.	.	.
N[C@@H](CCC(=O)N[C@@H](CS)C(=O)NCC(=O)O)C(=O)O	.	-6%	.	.	.	.	.
c1ccc(-n2ncc3c(NCCCN4CCOCC4)ncnc32)cc1	?	46%	-16%	?	167	3%	.
O=C(Nc1ccc(S(=O)(=O)N2CCCC2)cc1)c1cncc(Br)c1	.	?	-15%	.	-26	4%	.
NC(=S)NN=C1C2CC3CC(C2)CC1C3	-15%[46.1 µM]	-2%	-6%	-20%[46.1 µM]	?	?	i
COc1cc2c(c(OC)c1OC)-c1ccc(OC)c(=O)cc1[C@@H](N(C)CC#CCO)CC2	?	-3%	-22%	?	?	0%	.
COc1cccc(-c2ccc3ncnc(NCc4cccs4)c3c2)c1	.	?	.	.	?	7.1µM*!	i
CCC(=O)Nc1cc(SCCO)cc([N+](=O)[O-])c1	-36%[14.3 µM]	9%	.	10%	40	3%	.
CCc1ccc(NC(=O)c2ccc(OC)c([N+](=O)[O-])c2)cc1	-9%	-10%	?	?	1	?	i
COc1ccc(C2Nc3ccccc3C(=O)N2O)cc1CN1CCOCC1 (centres undefined)	-30%	0%	3%	-17%	46	22µM*	i
CCCCOC(=O)Oc1ccc2c(=O)c(Oc3cc(C)cc(C)c3)coc2c1	9%	-11%	16%	?	12	?	i
CCC1CCCCN1S(=O)(=O)c1ccc(C(=O)Nc2nnc(-c3cccs3)o2)cc1 (centres undefined)	?	-17%	?	?	.	11µM*	+
COc1ccc(C2(CNC(=O)C(=O)Nc3ccc(F)cc3)CCCC2)cc1OC	8%[46.1 µM]	?	.	2%[46.1 µM]	8	.	.
O=C1/C(=C\c2ccco2)SC(=S)N1c1ccc(O)cc1	-27%	-3%	32%	?	-13	.	i
Cc1cc(C)n(-c2nc(C)c(C)c(=O)n2CC(=O)Nc2ccc(OC(F)(F)F)cc2)n1	11%[46.1 µM]	-23%	.	.	?	.	.
NC(N)=NC1=NC(=O)/C(=C/c2ccccc2-n2cccn2)S1	-17%	-10%	0%	?	-21	.	i
Cc1nc2c(C(=O)NCCC(C)C)cnn2c(C)c1Cc1c(F)cccc1Cl	21%[46.1 µM]	-17%	.	.	-3	.	.
Cc1ccc(-c2noc(CN(C3CCCCC3)S(=O)(=O)c3ccc(F)cc3)n2)cc1	-4%[46.1 µM]	-12%	.	?	?	.	.
Cc1ccc(CNC(=O)Cn2c(=O)n(Cc3ccccc3)c(=O)c3sc4ccccc4c32)cc1	-10%[46.1 µM]	-24%	.	-5%[46.1 µM]	-4	.	.
O=c1c2c3c(sc2nc2n1CCCCC2)CCCC3	0%	37%	-16%	19%	60	4.5µM*	i
SMILES	Lassa entry inh	FMDV inh	HCV inhibitor	Marburg entry inh	HCMV antiviral	SARS PLpro yeast-1	SARS PLpro yeast-2
O=S(=O)(c1ccc2ccccc2c1)N(CC(O)CN1CCOCC1)c1ccccc1 (centres undefined)	?	-1%	-5%	19%	-32	?	i
Cc1ccc(OC2=NS(=O)(=O)c3ccccc32)cc1	?	8%	6%	?	-21	?	i
CC1CCCCC1NC(=O)C(Cc1ccccc1)NS(=O)(=O)c1cccs1 (centres undefined)	1%	.	10%	?	-15	?	i
CN1C(=O)SC(Nc2cccc3ccccc23)C1=O (centres undefined)	-7%	1%	-4%	6%	-12	13µM*	i
O=C(c1cc(COc2cccc3cccnc23)on1)N1CCC[C@H]1CO	.	40%	.	.	36	.	.
COC(=O)Cc1c(C)c2ccc3c(c2oc1=O)CN(Cc1ccccc1OC)CO3	-4%[46.1 µM]	-22%	.	?	-7	.	.
C=CCn1c(SCC(=O)Nc2cc(C)on2)nc2c([nH]c3ccccc32)c1=O	-10%	-2%	-13%	-1%	107	?	i
Cc1ccc(NC(=O)CSc2nc(-c3ccc(F)cc3)cc(C(F)(F)F)c2C#N)cc1	3%[46.1 µM]	-7%	.	?	19	.	.
O=C(Cn1cnc([N+](=O)[O-])n1)N/N=C/c1cccc2ccccc12	3%	-11%	-2%	?	-27	?	i
COc1cc(/C=N/NC(=O)c2nc(-c3ccccc3)n(-c3ccccc3)n2)ccc1O	-10%	-17%	2%	36%	-34	-4%	.
COc1ccccc1NC(=O)c1nn(C)c2c1CS(=O)(=O)c1ccccc1-2	-11%[46.1 µM]	-14%	.	.	6	.	.
COc1cccc(NC(=S)NN2C(C)CCCC2C)c1 (centres undefined)	0%	19%	-1%	6%	-8	?	+
Cc1cc(C)c2c(-n3cccc3)c(C(=O)NCCc3ccccc3)sc2n1	17%[46.1 µM]	-18%	.	1%[46.1 µM]	?	.	.
CC(=O)n1cc(Nc2ccc([N+](=O)[O-])cc2)c2ccccc21	7%	-28%	-20%	-24%	158	-6%	.
Cc1cccc2cc(COC(=O)c3cccs3)c(=O)[nH]c12	-16%	0%	-4%	1%	-65*	3.2µM*	i
COc1cccc(C(=O)Nc2nc(-c3ccccc3)c(-c3ccccc3)o2)c1	?	-10%	?	?	?	?	+
ClC1CCCC(Cl)C1Cn1nnc(N2CCCC2)n1 (centres undefined)	.	.	.	24%[46.1 µM]	.	.	.
COc1ccc(-c2cn3c(C)c(C(=O)Nc4cccc(C)n4)sc3n2)cc1	?	-15%	?	?	?	-8%	.
CC(=O)N1c2ccc(S(=O)(=O)NCC3CCC(C(=O)Nc4cccc(C)c4)CC3)cc2CC1C (centres undefined)	-13%[46.1 µM]	-17%	.	.	38	.	.
COC(=O)c1cc(CNC(=O)c2ccncc2)cc(NC(=O)c2ccccc2Cl)c1	.	-1%	.	.	.	.	.
